This note sets out measurements from PubChem BioAssay AID2023 (NMMLSC, 2009).

Several values for one entry are separate records, joined by “and”; a condition that tells them apart may be missing. Equal values may be shown once. Screen size: about 320,000 compounds; about 1,100 (0.34%) were called active.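 Rule for the calls: active = GFP response vs DMSO above a set limit, about the screen mean plus 3 SD (cut at about 150% in these data); inconclusive = under 70 cell events counted for the yeast strain; inactive = the rest.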 The sample as a whole holds a higher share of actives than the screen did. Some compounds were tested as several samples or in several runs, with calls that do not always agree.

The nature of this assay: modulators of LAP4-GFP expression in yeast, primary screen, S. cerevisiae, multiplex flow cytometry, MLPCN library (AID 2023). The following applies: 3 h, at 10 µM, stronger effect = higher value, median GFP as percent of DMSO wells.
Consider `COc1cccc(C(=O)c2cc3ccc(O)cc3oc2=O)c1`, for which the GFP response vs DMSO is 121% (inactive).

With `Cc1ccc(N=Cc2c(O)cc(C)oc2=O)c(C)c1`, the GFP response vs DMSO was 100% (inactive).

For the compound `CC(C)C(=O)N1CC(=O)Nc2ccc(F)cc2C1c1ccc(F)cc1` (configuration not stated), the GFP response vs DMSO was 108% (inactive).

Regarding `CCN(CC)c1ccc2cc(C(=O)O)c(=O)oc2c1`, the GFP response vs DMSO was 157% (active).

On to `COc1cc(/C=C/C(=O)O)cc(S(=O)(=O)Nc2ccccc2C(=O)NCCc2ccccc2)c1OC`, for which the GFP response vs DMSO was 96% (inactive).

In the case of `COC(=O)C[n+]1cccc2ccccc21`, the GFP response vs DMSO is 212% (active).

On to `COc1cccc(NC(=O)COc2cccnc2[N+](=O)[O-])c1`, for which the GFP response vs DMSO was 94.7% (inactive).

On to `Cc1ccc(-n2cnc3ncnc(-c4ccccc4)c32)cc1`, for which the GFP response vs DMSO was 102% (inactive).

Regarding `O=c1[nH]c(SCc2cccc(F)c2)nc2ccccc12`, the GFP response vs DMSO was 108% (inactive).

Turning to `CC(C)(C)Nc1nc(-c2ccccn2)nc2ccccc12`, the GFP response vs DMSO is 90.7% (inactive).

As to `O=C(Nc1ccccc1)c1nnsc1S(=O)(=O)c1ccc(Cl)cc1`, the GFP response vs DMSO is 187% (active).

With `Cc1ccnc(NC(=O)CCNS(=O)(=O)c2ccc(C)c(C)c2)c1`, the GFP response vs DMSO was 81.8% (inactive).

For the compound `CCc1ccc(C2C(C#N)=C(N)Oc3n[nH]c(CC(=O)OC)c32)cc1` (configuration not stated), the GFP response vs DMSO is 99.1% (inactive).

Take `C/C(=N\NS(=O)(=O)c1ccc(Cl)cc1)c1ccc(NC(=O)c2ccco2)cc1`: the GFP response vs DMSO is 94.4% (inactive).

Regarding `O=C(Nc1ccc2ccccc2c1)/C(=C/c1cccc(Br)c1)NC(=O)c1ccco1`, the GFP response vs DMSO is 91% (inactive).

As to `Cc1cccc(Nc2nc3c(S(=O)(=O)c4ccccc4)nnn3c3ccccc23)c1C`, the GFP response vs DMSO was 783% [may fluoresce green] (active).

For the compound `CC(C)=NN1C(=O)c2ccccc2NC1(C)C`, the GFP response vs DMSO is 103% (inactive).

As to `Cn1c(SCC(=O)Nc2cccc(NC(=O)c3cccs3)c2)nnc1-c1ccncc1`, the GFP response vs DMSO was 94.8% (inactive).

Turning to `C=CCOc1ccc(Cl)cc1CNCCCN1CCOCC1`, the GFP response vs DMSO is 91.3% (inactive).

For `Cc1onc(-c2ccccc2)c1C(=O)NNC(=S)NC(=O)c1ccc(F)cc1`, the GFP response vs DMSO is 102% (inactive).

Regarding `O=C(Cc1ccccc1)NC(=S)Nc1ccc(N2CCCCC2)cc1`, the GFP response vs DMSO is 111% (inactive).

In the case of `CCCc1[nH]nc2c1C(c1ccc(Br)s1)C(C#N)=C(N)O2` (configuration not stated), the GFP response vs DMSO was 152% (active).

On to `COc1ccc(CN2CN(C(C)C)CSC2=S)cc1`, for which the GFP response vs DMSO was 162% (active).

With `COc1cc(C(=S)N2CCOCC2)cc(OC)c1OC(=O)c1ccc([N+](=O)[O-])cc1[N+](=O)[O-]`, the GFP response vs DMSO was 91.2% (inactive).

In the case of `O=C(/C=C/c1ccc(Cl)cc1Cl)c1cccnc1`, the GFP response vs DMSO is 99.4% (inactive).

On to `CCCn1nc(C(=O)NNC(=O)CSCC(=O)Nc2cc(C)on2)c2ccccc2c1=O`, for which the GFP response vs DMSO was 91.7% (inactive).

Regarding `CCOC(=O)c1cc2cc3ccccc3cc2oc1=O`, the GFP response vs DMSO was 88.3% (inactive).

With `COc1ccccc1CNC(=O)CN1CCC(n2cnc3cc(F)ccc32)CC1`, the GFP response vs DMSO was 97.5% (inactive).

As to `CNS(=O)(=O)c1cccc(C(=O)OCCCC(=O)c2ccccc2)c1`, the GFP response vs DMSO is 100% (inactive).

Regarding `C[n+]1ccc(/C=C/c2c[nH]c3ccccc23)cc1`, the GFP response vs DMSO is 214% (active).

On to `O=C(Nc1cccc(Cl)c1Cl)c1ccccc1NC(=O)C1CC=CCC1C(=O)O` (configuration not stated), for which the GFP response vs DMSO was 67.7% (inactive).

As to `COc1ccc([C@H]2CC(=O)C=C(/C=C/c3ccccc3)C2)cc1`, the GFP response vs DMSO is 115% (inactive).

Regarding `O=C1CCN(CCCc2ccccc2)CCN1CCO`, the GFP response vs DMSO was 109% (inactive).

As to `Cc1ccc(S(=O)(=O)N2CCC(C)CC2)cc1C(=O)NCc1ccccn1`, the GFP response vs DMSO was 99.2% (inactive).

As to `COc1ccccc1N1CCN(S(=O)(=O)c2ccc(Cl)cc2)CC1`, the GFP response vs DMSO was 110% (inactive).

As for `CCCCCCSc1ccc([C@@H]2[C@@H]3C(=O)N(CC)C(=O)[C@@H]3[C@]3(C(=O)OC)CCCCN23)cc1OC`, the GFP response vs DMSO was 90.1% (inactive).

For the compound `Cc1ccc(Oc2nc(-c3ccccn3)nc3ccccc23)cc1`, the GFP response vs DMSO is 151% (active).

Take `NS(=O)(=O)c1ccc(CCNC(=O)CCCn2c(SCC(=O)N3CCCC3)nc3ccsc3c2=O)cc1`: the GFP response vs DMSO is 101% (inactive).

For `CCc1ccc(S(=O)(=O)N/N=C\c2ccc([N+](=O)[O-])o2)cc1`, the GFP response vs DMSO was 87.6% (inactive).

In the case of `CC(CCc1ccc(O)cc1)NCc1ccc(Cl)cc1Cl` (configuration not stated), the GFP response vs DMSO was 99.7% (inactive).

Regarding `Cc1onc(-c2c(F)cccc2Cl)c1C(=O)OCC(=O)N1C(C)CCCC1C` (configuration not stated), the GFP response vs DMSO is 107% (inactive).

On to `COc1cc(OC)cc(/C(N)=N/O)c1`, for which the GFP response vs DMSO is 114% (inactive).

In the case of `O=C(O)Cc1csc(-c2cccc(Oc3ccccc3)c2)n1`, the GFP response vs DMSO is 110% (inactive) and 152% (active).

In the case of `COC(=O)Cc1cnc(NC(=O)CSc2nc(C(C)C)cc(=O)[nH]2)s1`, the GFP response vs DMSO is 114% (inactive).

On to `COc1ccc(N2CCN(S(=O)(=O)c3cc(Br)cnc3N)CC2)cc1`, for which the GFP response vs DMSO is 100% (inactive).

With `CCCc1ccc(OCC(=O)NNC(=S)NC(=O)c2ccco2)cc1`, the GFP response vs DMSO was 182% (active).

For the compound `COc1ccc(/C=C(\C#N)c2c[nH]c3ccccc23)cc1`, the GFP response vs DMSO was 97.2% (inactive).
